From PubChem BioAssay
HT1080 IDH1KD tx: toxicity to HT-1080 IDH1 knockdown cells (counter line) | HT-1080 IDH1 knockdown viability, ATP luminescence, 48 h | Potency, µM (doses to about 46.1 µM), inactives show top-dose activity, negative = toxicity, actives largely listed as cytotoxic | 360,000 compounds, 2% hits;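 also: 0% = DMSO wells and -100% = cell-free medium wells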
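Cytotoxicity counter-line: IDH1KD HT-1080, 48 h, CellTiter-Glo. Curves classed by r2, magnitude and activity.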
TDP1 cell CPT: growth inhibition of DT40 Tdp1-/-;hTDP1 cells with camptothecin (screen for TDP1 inhibitors) | chicken DT40 Tdp1-/-;hTDP1 cells + 20 nM CPT, ATP luminescence, 48 h | Potency, µM (highest dose often 46.2 µM), for the others: at the highest dose activity change, negative = growth inhibition, hits mostly inhibitors | 420,000 compounds, 12% hits; also: nearly all actives have a fitted effect of over 55% in size
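Chicken DT40 Tdp1-/- cells complemented with human TDP1, 400 cells/well, exposed to compounds plus 20 nM camptothecin for at least 48 h at 37 C; viability read as ATP content by CellTiter-Glo luminescence.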
KB-V1 cytotox: kills drug-selected multidrug resistant KB-V1 cells | KB-V1 MDR cells viability, CellTiter-Glo, 72 h | Potency, µM (titrated, usually from 46.1 µM), actives largely listed as cytotoxic | 400,000 compounds, 3.4% hits | AID 1347076; also: nearly all actives have a fitted effect of over 60% in size
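Luminescent ATP read-out (CellTiter-Glo, 10 min) measures survival of drug-selected KB-V1 MDR cells after 72 h, 37 degrees C compound exposure. Medium: phenol-red-free DMEM, 10% FBS. Values from fitted concentration-response curves.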
DT40 TDP1 no CPT: qHTS for Inhibitors of human tyrosyl-DNA phosphodiesterase 1 (TDP1): qHTS in cells in absence of CPT; 420,000 compounds, 15% hits; DT40 Tdp1-/- hTDP1 cells, no CPT, ATP luminescence, 48 h; Potency, µM (titrated, usually from 46.2 µM), for inactives: at the top dose activity change, negative = growth inhibition, hits mostly inhibitors; also: nearly all actives have a fitted effect of over 55% in size
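Chicken DT40 Tdp1-/- cells stably complemented with human TDP1 were seeded at 400 cells/well with DMSO in place of 20 nM camptothecin. After compound pinning, cells grew at least 48 hr at 37 °C; viability read by CellTiter-Glo luminescence.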
KB-3-1 cytotox: KB-3-1 parental cell cytotoxicity. 400,000 compounds, 1.4% hits. KB-3-1 viability, CellTiter-Glo ATP luminescence, 72 h. Potency, µM (titrated, usually from 46.1 µM), most hits filed as cytotoxic; also: nearly all actives have a fitted effect of over 60% in size
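Screening of KB-3-1 cells (DMEM, 10% FBS, phenol-red free) ran from lowest to highest compound concentration; after 72 h at 37 °C viability was read luminescently and curves fitted.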
HT1080-NT tox: kills 2HG-producing HT-1080-NT fibrosarcoma cells; HT-1080-NT fibrosarcoma viability, CellTiter-Glo ATP luminescence, 48 h; Potency, µM (titrated, usually from 46.1 µM), inactives show top-dose activity, negative = less viability, hits mostly cytotoxic; 360,000 compounds, 1.6% hits; AID 686970;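 also: NT is the 2HG producing partner of a matched IDH1 knockdown line; 0% = DMSO-treated cells and -100% = media-only wells without cells; nearly all actives have a fitted effect of over 55% in size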
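Viability by CellTiter-Glo luminescence after 48 h compound exposure at 37C of HT-1080-NT cells (750/well, RPMI, 5% FBS). % activity scaled between DMSO wells and medium-only wells, then curve-fitted and categorized by curve class.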
Active calls of the source: *; i = inactive; ? = inconclusive; nt = no result shown; ! = repeats disagree. In the library only some 19% were active in any assay of this set; here they are far more common. Calls follow the shape of the dose curve; as a rule, active = well fitted curve in the direction sought with a large enough effect; inconclusive = small, poorly fitted or top-dose-only effect, or another doubt; inactive = no such curve, though single readings can be large; an effect the other way counts as inactive or inconclusive. Unless noted, % is scaled to controls: 0 for no effect and ±100 for the full control effect; potency is read from the fitted curve at half-maximal effect.

SMILES	HT1080 IDH1KD tx	TDP1 cell CPT	KB-V1 cytotox	DT40 TDP1 no CPT	KB-3-1 cytotox	HT1080-NT tox
Cc1nn(C)c(C)c1S(=O)(=O)N(CC(=O)NCCc1ccccc1)c1ccc(C(C)C)cc1	nt	?	i	?	i	nt
Cc1cc(SCC(=O)OC(C)C(=O)N(C)c2ccccc2)nc2ccccc12 (stereo not drawn)	-8%	2%	i	-5%	i	3%
COc1cccc(CN2CCC(C)(Oc3cccc(Cl)c3)C2)c1OC (stereo not drawn)	-28%	?	i	16µM*	i	?
N#Cc1ccc(S(=O)(=O)N2CCCCC2c2cc(C(=O)N3CCOCC3)no2)cc1 (stereo not drawn)	21%	-5%	i	-18%	i	?
Cn1cccc1-c1nc2ccc(NC(=O)c3cccs3)cc2[nH]1	-12%	?	?	16µM*	i	-9%
CCN1/C(=C/C=C/c2oc3ccc4ccccc4c3[n+]2CC)Oc2ccc3ccccc3c21	?	0.65µM*	i	0.18µM*	?	?
CCOC(=O)[C@]12CCCC=C1N(Cc1ccco1)C(=O)[C@H](CC(=O)NCc1cccc(C(F)(F)F)c1)C2	-12%	?	?	18µM*	i	-21%
NC(=O)c1ccc(NS(=O)(=O)c2ccc(S(=O)(=O)N3CCCC3)cc2)cc1	5%	10%	i	-8%	i	10%
COc1ccccc1CNC(=O)CN1C(=O)NC2(CCCc3ccccc32)C1=O (stereo not drawn)	9%	-16%	i	-12%	i	-12%
C[C@@H](NC(=O)c1coc(=O)c(Br)c1)c1ccccc1	8.2µM*	0.46µM*	?	0.73µM*	12µM*	9.2µM*
COc1ccc(S(=O)(=O)N2CC(O)C[C@H]2C(=O)OCC(=O)N2CCCCCC2)cc1 (stereo partly drawn)	4%	-2%	?	-21%	i	0%
CCOc1cccc(CC(=O)N2CCc3c([nH]c4ccccc34)C2c2ccc(SC)cc2)c1OCC (stereo not drawn)	nt	-26%	i	?	i	nt
Cc1oc(-c2ccccc2F)nc1CS(=O)(=O)CC(=O)NCCc1ccc(Cl)cc1	nt	?	i	-27%	i	nt
CCOCCCNC(=O)Cn1ncc2c([nH]c3ccc(C)cc32)c1=O	nt	?	nt	-27%	nt	nt
CCOC(=O)C1CCN(C(=O)C(C)Sc2nnc3ccccn23)CC1 (stereo not drawn)	9%	-20%	?	-20%	i	11%
Cc1ccc(NS(=O)(=O)c2ccc(C)c(NC(=O)c3ccc(S(=O)(=O)N4CCCCCC4)cc3)c2)c(C)c1	-11%	18µM*	i	10µM*	i	-3%
CC1=CC(C)(C)N2C(=O)C(=O)c3cc(OC(=O)c4ccco4)cc1c32	16µM*	0.65µM*	?	1.2µM*	?	2.3µM*
CCOC(=O)c1sc(=S)n(C)c1NC(=O)c1ccccc1Cl	10%	?	i	?	i	-1%
Cc1cc(NC(=O)C(C)SCC(=O)Nc2ccc(Br)cc2Br)no1 (stereo not drawn)	4%	?	i	13µM*	i	4%
CN(Cc1cnccn1)Cc1cn(Cc2ccccc2)nc1-c1ccc2c(c1)OCO2	8%	10%	i	-2%	i	4%
CCOC(=O)c1ccn(CSc2c(F)c(F)cc(F)c2F)n1	22%	-16%	i	15%	i	9%
